Experimental data as given in PubChem BioAssay (EPA / NIEHS).
Several values for one entry are separate records, joined by “and”; a condition that tells them apart may be missing. Identical values can stand only once. A structure can be active in one record and inactive in another. Activity calls are given as the source filed them. How the source made its calls: active means hit-call score of the fitted dose curve at least 0.9, where 1 is the maximum; inactive means score below 0.9.

Experiments:
[1] = read-out: Interleukin-1 alpha (IL1a), IL1A (gene 3552); assay: BSK_KF3CT_IL1a: BioMAP Diversity Plus: KF3CT Assay for Interleukin-1 alpha (IL1a) Biomarker Activity (AID 2283070); conditions: primary human keratinocytes with fibroblasts; actives raise or lower the signal
Procedure, shortened: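 Human keratinocyte plus foreskin fibroblast primary co-culture, sampled 24 h after chemical dosing. IL-1a measured by ELISA; responses fitted bidirectionally against DMSO baseline (negative control), so gain or loss of signal both count.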

[2] = read-out: TIMP metallopeptidase inhibitor 2 (TIMP2), TIMP2 (gene 7077); assay: BSK_KF3CT_TIMP2: BioMAP Diversity Plus: KF3CT Assay for TIMP metallopeptidase inhibitor 2 (TIMP2) Biomarker Activity (AID 2283071); conditions: primary human keratinocytes with fibroblasts; actives raise or lower the signal
Procedure, shortened: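 Human primary keratinocyte/foreskin fibroblast co-culture dosed with chemical and sampled at 24 h. TIMP-2 levels quantified by ELISA; bidirectional fitting against DMSO negative control as baseline.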

[3] = read-out: C-C motif chemokine 2 (Homo sapiens) (UniProt P13500); assay: BSK_KF3CT_MCP1: BioMAP Diversity Plus: KF3CT Assay for Monocyte Chemoattractant Protein 1 (MCP1/CCL2) Biomarker Activity (AID 2283073); conditions: primary human keratinocytes with fibroblasts; actives raise or lower the signal
Procedure, shortened: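 ELISA read-out of MCP-1, 24 h post-dose, in primary human skin keratinocytes co-cultured with fibroblasts. Parallel SRB staining monitors cytotoxicity; changes fitted both directions relative to DMSO.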

[4] = read-out: Matrix Metallopeptidase 9 (MMP9), MMP9 (gene 4318); assay: BSK_KF3CT_MMP9: BioMAP Diversity Plus: KF3CT Assay for Matrix Metallopeptidase 9 (MMP9) Biomarker Activity (AID 2283074); conditions: primary human keratinocytes with fibroblasts; actives raise or lower the signal;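 on AC50: MMP9 protein level quantified by ELISA in the co-culture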
Procedure, shortened: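 Keratinocyte plus foreskin fibroblast human primary skin co-culture was dosed with chemical and MMP-9 was quantified by ELISA 24 h later. Bidirectional curve fitting used DMSO as negative control and activity baseline.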

[5] = read-out: urokinase plasminogen activator (uPA), PLAU (gene 5328); assay: BSK_KF3CT_uPA: BioMAP Diversity Plus: KF3CT Assay for urokinase plasminogen activator (uPA) Biomarker Activity (AID 2283075); conditions: primary human keratinocytes with fibroblasts; actives raise or lower the signal
Procedure, shortened: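 Human keratinocyte plus foreskin fibroblast primary co-culture exposed to chemical for 24 h. uPA levels were quantified by ELISA, and activity was fitted bidirectionally against a DMSO negative-control baseline.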

[6] = read-out: CD40, CD40 (gene 958); assay: BSK_LPS_CD40: BioMAP Diversity Plus: LPS Assay for CD40 Biomarker Activity (AID 2283076); conditions: primary human HUVEC with PBMC; actives raise or lower the signal
Procedure, shortened: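 In the LPS system of human endothelial cells with peripheral blood mononuclear cells, CD40 levels were read by ELISA 24 h post-treatment. Signal changes in either direction were fitted against the DMSO baseline, with parallel SRB protein staining.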

[7] = read-out: Interleukin-8 (IL8), CXCL8 (gene 3576); assay: BSK_LPS_IL8: BioMAP Diversity Plus: LPS Assay for Interleukin-8 (IL8) Biomarker Activity (AID 2283078); conditions: primary human HUVEC with PBMC; actives raise or lower the signal
Procedure, shortened: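 ELISA read-out of IL-8 after 24 h chemical treatment of LPS-activated endothelial/PBMC human primary co-cultures. Changes either up or down relative to DMSO; overt cytotoxicity checked by sulforhodamine B staining in parallel wells.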

[8] = BSK_LPS_SRB: Viability Assessment in the BioMAP Diversity Plus: LPS Assay (AID 2283079); conditions: primary human HUVEC with PBMC;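 further: total protein by sulforhodamine B absorbance as a cytotoxicity measure; measured one day after compound addition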
Procedure, shortened: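 SRB viability endpoint: cells fixed with 10% TCA, stained with 0.1% SRB, read at 560 nm, 24 h post-dose. HUVEC/PBMC co-culture; signal change in either direction scored relative to DMSO.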

[9] = read-out: Interleukin-1 alpha (IL1a), IL1A (gene 3552); assay: BSK_LPS_IL1a: BioMAP Diversity Plus: LPS Assay for Interleukin-1 alpha (IL1a) Biomarker Activity (AID 2283080); conditions: primary human HUVEC with PBMC; actives raise or lower the signal
Procedure, shortened: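 Readout is IL-1a level by ELISA, 24 h post-dose, fitted as gain or loss relative to DMSO. System: LPS-activated human primary co-culture of vascular endothelium and peripheral blood mononuclear cells, with parallel SRB total-protein cytotoxicity.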

[10] = read-out: Monocyte Chemoattractant Protein-1 (MCP1), CCL2 (gene 6347); assay: BSK_LPS_MCP1: BioMAP Diversity Plus: LPS Assay for Monocyte Chemoattractant Protein-1 (MCP1) Biomarker Activity (AID 2283081); conditions: primary human HUVEC with PBMC; actives raise or lower the signal;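 on AC50: secreted MCP-1 protein quantified by ELISA in culture supernatant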
Procedure, shortened: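 Secreted MCP-1 read by ELISA at 24 h post-dosing in an LPS-activated co-culture of endothelial cells with peripheral blood mononuclear cells. Fits run in both directions, DMSO as baseline; parallel SRB staining tracks overt cytotoxicity.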

[11] = BSK_LPS_PGE2: BioMAP Diversity Plus: LPS Assay for Prostaglandin E2 (PGE2) Biomarker Activity (AID 2283082); conditions: primary human HUVEC with PBMC; actives raise or lower the signal;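 on AC50: secreted prostaglandin E2 measured by ELISA in LPS-stimulated co-culture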
Procedure, shortened: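 HUVEC plus PBMC co-culture stimulated with LPS; secreted PGE2 quantified by ELISA 24 h after chemical dosing. Activity fitted bidirectionally against DMSO as negative control and baseline; parallel SRB total-protein staining served as cytotoxicity check.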

[12] = read-out: Macrophage colony-stimulating factor (MCSF), CSF1 (gene 1435); assay: BSK_LPS_MCSF: BioMAP Diversity Plus: LPS Assay for Macrophage colony-stimulating factor (MCSF) Biomarker Activity (AID 2283083); conditions: primary human HUVEC with PBMC; actives raise or lower the signal
Procedure, shortened: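 Bidirectional fitting against DMSO was applied to M-CSF levels read by ELISA at 24 h post-dose. The system pairs human umbilical vein endothelium with peripheral blood mononuclear cells; parallel SRB staining tracked cytotoxicity.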

[13] = read-out: Tissue Factor, F3 (gene 2152); assay: BSK_LPS_TissueFactor: BioMAP Diversity Plus: LPS Assay for Tissue Factor Biomarker Activity (AID 2283084); conditions: primary human HUVEC with PBMC; actives raise or lower the signal
Procedure, shortened: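 Compound was added to an endothelial cell/PBMC co-culture, and after 24 h tissue factor (CD142) was read by ELISA. Gain or loss of signal was fitted against a DMSO baseline, and parallel SRB staining (560 nm) tracked overt cytotoxicity.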

[14] = read-out: Tumor necrosis factor (Homo sapiens) (UniProt P01375); assay: BSK_LPS_TNFa: BioMAP Diversity Plus: LPS Assay for Tumour Necrosis Factor alpha (TNFa) Biomarker Activity (AID 2283085); conditions: primary human HUVEC with PBMC; actives raise or lower the signal;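 on AC50: TNFa protein level quantified by ELISA in the co-culture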
Procedure, shortened: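 Human umbilical vein endothelial cells co-cultured with PBMC were exposed to test chemical and TNFa measured by ELISA 24 h after dosing. Bidirectional curve fitting was done relative to DMSO as negative control and baseline.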

[15] = read-out: Vascular cell adhesion molecule 1 (VCAM1), VCAM1 (gene 7412); assay: BSK_LPS_VCAM1: BioMAP Diversity Plus: LPS Assay for Vascular cell adhesion molecule 1 (VCAM1) Biomarker Activity (AID 2283086); conditions: primary human HUVEC with PBMC; actives raise or lower the signal
Procedure, shortened: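 Human umbilical vein endothelial cells co-cultured with peripheral blood mononuclear cells under LPS stimulation were exposed to test chemical for 24 h. VCAM-1 levels were then measured by ELISA, with bidirectional curve fitting relative to DMSO as negative control and baseline.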

[16] = read-out: CD38, CD38 (gene 952); assay: BSK_SAg_CD38: BioMAP Diversity Plus: SAg Assay for CD38 Biomarker Activity (AID 2283087); conditions: primary human HUVEC with PBMC; actives raise or lower the signal
Procedure, shortened: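 Fluorescence ELISA of cell-surface CD38 served as the read-out, with either increase or decrease fitted against DMSO controls. Cells were a human umbilical vein endothelium plus PBMC co-culture under SEB/TSST-1 stimulation, measured 24 h after dosing.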

[17] = read-out: CD40, CD40 (gene 958); assay: BSK_SAg_CD40: BioMAP Diversity Plus: SAg Assay for CD40 Biomarker Activity (AID 2283088); conditions: primary human HUVEC with PBMC; actives raise or lower the signal
Procedure, shortened: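 CD40 is measured by fluorescence ELISA in an endothelial/PBMC primary human co-culture at 24 h post-dose. Fitting is bidirectional, DMSO baseline. Parallel SRB staining (560 nm) flags cytotoxicity.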

[18] = read-out: Transforming growth factor beta 1 (TGFb1), TGFB1 (gene 7040); assay: BSK_KF3CT_TGFb1: BioMAP Diversity Plus: KF3CT Assay for Transforming growth factor beta 1 (TGFb1) Biomarker Activity (AID 2283072); conditions: primary human keratinocytes with fibroblasts; actives raise or lower the signal
Procedure, shortened: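 Human keratinocyte plus foreskin fibroblast primary co-culture, dosed with chemical for 24 h. TGF-b1 quantified by ELISA. Activity fitted bidirectionally against DMSO negative control as baseline.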

[19] = read-out: E-selectin (Homo sapiens) (UniProt P16581); assay: BSK_LPS_Eselectin: BioMAP Diversity Plus: LPS Assay for Eselectin Biomarker Activity (AID 2283077); conditions: primary human HUVEC with PBMC; actives raise or lower the signal
Procedure, shortened: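 E-selectin ELISA on LPS-stimulated endothelial cell/PBMC co-cultures, read 24 h post-treatment; gains and losses fitted against DMSO. Parallel SRB staining (0.1% SRB after 10% TCA fixation, 560 nm) flags overt cytotoxicity.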

[20] = read-out: CD69, CD69 (gene 969); assay: BSK_SAg_CD69: BioMAP Diversity Plus: SAg Assay for CD69 Biomarker Activity (AID 2283089); conditions: primary human HUVEC with PBMC; actives raise or lower the signal
Procedure, shortened: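 Primary human vascular co-culture (umbilical vein endothelium with peripheral blood mononuclear cells) exposed to test chemical for 24 h. CD69 levels quantified by fluorescence ELISA; DMSO served as negative control for bidirectional fitting.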

Measured: AC50

Tumor necrosis factor (Homo sapiens), sequence (P01375 whole entry, looked up): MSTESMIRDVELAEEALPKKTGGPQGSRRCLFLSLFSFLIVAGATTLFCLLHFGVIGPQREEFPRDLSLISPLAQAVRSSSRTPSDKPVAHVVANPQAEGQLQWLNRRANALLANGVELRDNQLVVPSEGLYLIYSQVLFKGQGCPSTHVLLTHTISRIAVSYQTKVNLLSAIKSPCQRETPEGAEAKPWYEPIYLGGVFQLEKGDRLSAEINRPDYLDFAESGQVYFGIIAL
E-selectin (Homo sapiens), sequence (P16581 whole entry, looked up): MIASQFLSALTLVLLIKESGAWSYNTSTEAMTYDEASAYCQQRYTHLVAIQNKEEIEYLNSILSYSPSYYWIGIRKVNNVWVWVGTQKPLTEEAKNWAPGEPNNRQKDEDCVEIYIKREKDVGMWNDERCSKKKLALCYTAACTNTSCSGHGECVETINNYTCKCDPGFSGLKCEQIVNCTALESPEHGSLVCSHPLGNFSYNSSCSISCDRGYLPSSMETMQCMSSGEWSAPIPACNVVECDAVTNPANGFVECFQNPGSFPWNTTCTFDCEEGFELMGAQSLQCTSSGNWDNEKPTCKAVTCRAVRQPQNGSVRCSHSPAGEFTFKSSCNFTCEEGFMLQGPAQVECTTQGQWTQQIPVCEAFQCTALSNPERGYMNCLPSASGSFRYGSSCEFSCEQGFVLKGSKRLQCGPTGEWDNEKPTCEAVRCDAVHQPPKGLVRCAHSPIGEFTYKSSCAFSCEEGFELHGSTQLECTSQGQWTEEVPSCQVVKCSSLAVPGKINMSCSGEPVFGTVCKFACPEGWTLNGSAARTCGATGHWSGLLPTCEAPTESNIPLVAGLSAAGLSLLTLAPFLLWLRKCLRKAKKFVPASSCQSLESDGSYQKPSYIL

OCC(F)(F)OC(F)(F)C(F)(F)OC(F)(F)C(F)(F)OC(F)(F)F
active: [1] 41.4 µM and 44.4 µM | [2] 51.7 µM and 45 µM | [3] 49.3 µM and 22.2 µM | [4] 54.1 µM and 51.6 µM | [5] 45.7 µM and 45.1 µM | [6] 41 µM | [7] 47.4 µM and 51.8 µM | [9] 55.1 µM | [10] 52.2 µM | [11] 30 µM and 46.8 µM | [13] 49.8 µM | [14] 50.8 µM and 53.5 µM | [15] 42.8 µM | [16] 48.8 µM | [17] 41.6 µM
inactive: [6] | [8] | [9] | [10] | [12] | [13] | [15] | [16] | [17]

c1ccc2c(c1)Nc1ccccc1S2
active: [11] 374 nM | [14] 148 nM | [17] 26.8 µM
not listed: [2] | [20]
inactive: all other assays above

Cc1cccc(N)c1
not listed: [3] | [19]
inactive: all other assays above
